Test results reported in PubChem BioAssay (NCATS).
“And” between values parts separate entries of the source, which are not always exact repeats. Equal values may be shown once. Inconclusive results are not listed. Where a call stands in place of a potency, no number is given. The source holds several records for some structures; these can differ, active in one and inactive in another. The source made the active and inactive calls. The call rests on the fitted dose curve; in most records, active means well fitted curve in the direction sought with a large enough effect; inconclusive means small, poorly fitted or top-dose-only effect, or another doubt; inactive means no such curve, though single readings can be large; an effect the other way counts as inactive or inconclusive.
Potency means the concentration at half of the fitted maximal effect.

Assay: P-glycoprotein substrates identified in KB-3-1 adenocarcinoma cell line, qHTS therapeutic library screen (AID 1346986); further: nearly all actives have a fitted effect of over 60% in size;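 further: potency is for cytotoxicity meaning loss of cell viability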
Settings: KB-3-1 parental cells viability, CellTiter-Glo, 72 h; series mostly up to 44.5 µM
Summary of the method: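 KB-3-1 parental and colchicine-selected P-gp-overexpressing KB-8-5-11 cells (colchicine omitted during assay), 500 cells/well, dosed in dose-response for 72 h at 37 °C; CellTiter-Glo luminescence. Cytotoxic: curve class -1.1 to -2.4, max response >50%, AC50 < 10 uM.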
With `CNC(=O)c1cc(Oc2ccc(NC(=O)Nc3ccc(Cl)c(C(F)(F)F)c3)c(F)c2)ccn1` the Potency was 18.4 µM (active). With `NC(=O)c1ccc(N(C(N)=O)c2c(F)cccc2F)nc1-c1ccc(F)cc1F` the Potency was “inactive”. For `COc1ccc(Cn2ccc3ccc(C(=O)NO)cc32)cc1`, the Potency was “inactive”. For `O=c1cc(-c2ccc(O)c(O)c2)oc2cc(O)cc(O)c12`, the Potency was “inactive”. In the case of `CCC(=O)N1CCN(c2ccc(-n3c(=O)ccc4cnc5ccc(-c6cnc7ccccc7c6)cc5c43)cc2C(F)(F)F)CC1`, the Potency is reported as 0.075 µM (active). In the case of `Cc1ccc(NC(=O)c2ccc(CN3CCN(C)CC3)cc2)cc1Nc1nc(-c2cccnc2)cs1`, the Potency is reported as “inactive”. In the case of `COc1nccc(-c2c(-c3ccc(F)cc3)ncn2C2CCNCC2)n1`, the Potency is reported as “inactive”. In the case of `N=C1SC(=Cc2ccc(-c3ccc4c(c3)C(=O)NC4=O)o2)C(=O)N1c1ccc(Br)cc1`, the Potency is reported as “inactive”.

Assay: P-glycoprotein substrates identified in KB-8-5-11 adenocarcinoma cell line, qHTS therapeutic library screen (AID 1346987); further: nearly all actives have a fitted effect of over 65% in size
Settings: KB-8-5-11 (P-gp overexpressing) viability, CellTiter-Glo, 72 h; series mostly up to 44.5 µM
Summary of the method: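 KB-8-5-11, a colchicine-selected P-gp-overexpressing KB-3-1 subline, was grown without colchicine for the assay. Cells were seeded at 500 cells/well, dosed in concentration-response and incubated 72 h at 37 degree C, 5% CO2. Viability was read by CellTiter-Glo luminescence.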
For `CNC(=O)c1cc(Oc2ccc(NC(=O)Nc3ccc(Cl)c(C(F)(F)F)c3)c(F)c2)ccn1`, the Potency was “inactive and 16.4 µM (active)”. With `COc1ccnc(CS(=O)c2nc3ccc(OC(F)F)cc3[nH]2)c1OC` (stereo not drawn) the Potency was “inactive”. For `CN1N=C(N)c2cn([C@@H]3O[C@H](COP(=O)(O)O)[C@@H](O)[C@@H]3O)c3ncnc1c23`, the Potency was 0.833 µM (active). In the case of `NC(=O)c1ccc(N(C(N)=O)c2c(F)cccc2F)nc1-c1ccc(F)cc1F`, the Potency is reported as “inactive”. In the case of `CON(C)C(=O)N1N=C(c2cc(F)ccc2F)S[C@]1(CCCN)c1ccccc1`, the Potency is reported as 0.0148 µM (active). With `O=c1cc(-c2ccc(O)c(O)c2)oc2cc(O)cc(O)c12` the Potency was “inactive”. For `COc1c(C)c2c(c(O)c1CC=C(C)CCC(=O)OCCN1CCOCC1)C(=O)OC2`, the Potency was 7.43 µM (active). With `CCN(CC)CCCCNc1nc2cc(Cl)c(Cl)cc2nc1-c1ccc(-c2cccs2)s1` the Potency was 9.35 µM (active). With `CCC(=O)N1CCN(c2ccc(-n3c(=O)ccc4cnc5ccc(-c6cnc7ccccc7c6)cc5c43)cc2C(F)(F)F)CC1` the Potency was 41.8 nM (active) and 133 nM (active). In the case of `CCCCCCOC(=O)N=C(N)c1ccc(NCc2nc3cc(C(=O)N(CCC(=O)OCC)c4ccccn4)ccc3n2C)cc1`, the Potency is reported as “inactive”. In the case of `CC(C)n1c(C=C[C@H](O)C[C@H](O)CC(=O)O)c(-c2ccc(F)cc2)c2ccccc21`, the Potency is reported as 11.8 µM (active). For `c1ccc(-c2oc3ncnc(NC[C@@H]4CCCO4)c3c2-c2ccccc2)cc1`, the Potency was 20.9 µM (active) and 20.6 µM (active). For `O=C(Nc1ccc(OC(F)(F)F)cc1)c1sccc1NCc1ccnc2ccccc12`, the Potency was “inactive”. In the case of `OC[C@H]1O[C@@H](OCCc2ccc(O)cc2)[C@H](O)[C@@H](O)[C@H]1O`, the Potency is reported as “inactive”. For `N[C@@H](CC(=O)N1CCn2c(nnc2C(F)(F)F)C1)Cc1cc(F)c(F)cc1F`, the Potency was “inactive”. For `C[C@H](c1ccc(F)cc1CCCC(=O)O)N(c1cc(F)ccc1F)S(=O)(=O)c1ccc(Cl)cc1`, the Potency was “inactive”. In the case of `COc1nccc(-c2c(-c3ccc(F)cc3)ncn2C2CCNCC2)n1`, the Potency is reported as “inactive”. With `C[C@@H](O[C@H]1OCCN(Cc2n[nH]c(=O)[nH]2)[C@@H]1c1ccc(F)cc1)c1cc(C(F)(F)F)cc(C(F)(F)F)c1` the Potency was 20.9 µM (active). In the case of `N=C1SC(=Cc2ccc(-c3ccc4c(c3)C(=O)NC4=O)o2)C(=O)N1c1ccc(Br)cc1`, the Potency is reported as “inactive”.

Assay: NS1 protein of Zika virus - qHTS assay to identify small molecule inhibitors in human HEK 293 cells (AID 1347053); further: nearly all actives have a fitted effect of over 55% in size
Settings: HEK293 ZIKV MR766 infection, NS1 TR-FRET, 24 h; series mostly up to 46.1 µM
Summary of the method: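 HEK 293 cells, seeded 20 h at 37 C, were pretreated with compound 1 h, then infected with ZIKV MR766 (MOI = 0.5) for 24 h. NS1 was read by TR-FRET with two anti-NS1 antibodies, normalized to uninfected and infected wells.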
In the case of `NC(=O)c1ccc(N(C(N)=O)c2c(F)cccc2F)nc1-c1ccc(F)cc1F`, the Potency is reported as “inactive”. For `O=c1cc(-c2ccc(O)c(O)c2)oc2cc(O)cc(O)c12`, the Potency was “inactive”. In the case of `Fc1ccc(CNc2ncnc3ccc(F)cc23)cc1`, the Potency is reported as “inactive”. With `COc1c(C)c2c(c(O)c1CC=C(C)CCC(=O)OCCN1CCOCC1)C(=O)OC2` the Potency was 0.526 µM (active). With `CCN(CC)CCCCNc1nc2cc(Cl)c(Cl)cc2nc1-c1ccc(-c2cccs2)s1` the Potency was “inactive”. With `CN1CCC[C@H]1CCO[C@](C)(c1ccccc1)c1ccc(Cl)cc1` the Potency was “inactive”. In the case of `O=C(Nc1ccc(OC(F)(F)F)cc1)c1sccc1NCc1ccnc2ccccc12`, the Potency is reported as “inactive”. For `OC[C@H]1O[C@@H](OCCc2ccc(O)cc2)[C@H](O)[C@@H](O)[C@H]1O`, the Potency was “inactive”. In the case of `C[C@H](c1ccc(F)cc1CCCC(=O)O)N(c1cc(F)ccc1F)S(=O)(=O)c1ccc(Cl)cc1`, the Potency is reported as “inactive”. With `N=C1SC(=Cc2ccc(-c3ccc4c(c3)C(=O)NC4=O)o2)C(=O)N1c1ccc(Br)cc1` the Potency was “inactive”. With `O=C(O)Cc1cccc(OCCCN(Cc2cccc(C(F)(F)F)c2Cl)CC(c2ccccc2)c2ccccc2)c1` the Potency was “inactive”.
